The record followed here is ChEMBL document CHEMBL1961873, “Compounds: GSK PKIS; Assays: Nanosyn kinase panel” (2012).
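Also: reported value is the mean percent inhibition of PIM2, measured in the GSK PKIS kinase inhibitor set screen.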

The target in the experiment is Serine/threonine-protein kinase pim-2 (Homo sapiens) (UniProt Q9P1W9). Conditions: at 0.1 µM.
Serine/threonine-protein kinase pim-2 (Homo sapiens), sequence (Q9P1W9 whole entry, looked up): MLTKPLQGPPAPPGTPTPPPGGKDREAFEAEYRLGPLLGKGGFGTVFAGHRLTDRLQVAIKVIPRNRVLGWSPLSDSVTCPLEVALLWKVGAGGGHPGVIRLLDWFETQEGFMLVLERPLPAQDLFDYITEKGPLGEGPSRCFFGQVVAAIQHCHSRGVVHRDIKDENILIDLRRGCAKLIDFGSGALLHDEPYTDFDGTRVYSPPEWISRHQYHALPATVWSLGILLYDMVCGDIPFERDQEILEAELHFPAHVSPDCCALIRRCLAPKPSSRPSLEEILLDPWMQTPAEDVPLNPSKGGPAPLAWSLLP
As a reminder, the inhibition is the relative decrease from the control value, in per cent. For `Cc1ccc(Nc2ccnc(Nc3cccc(C(N)=O)c3)n2)cc1O`, the inhibition was -4.07%.

With `CN(c1ccc(NC(=O)Nc2ccc(OC(F)(F)F)cc2)cc1)c1ccnc(Nc2cccc(S(N)(=O)=O)c2)n1`, the inhibition was 0.55%.

As for `CN1CCN(C(=O)c2ccc(NC(=O)Nc3ccc(N(C)c4ccnc(Nc5ccc(CS(C)(=O)=O)cc5)n4)cc3)cc2)CC1`, the inhibition is -0.2%.

As to `NS(=O)(=O)c1ccc(N/N=C2\C(=O)Nc3ccc(Cl)cc32)cc1`, the inhibition is -0.27%.

Regarding `c1ccc(Nc2ncc(-c3ccccc3)o2)cc1`, the inhibition was -1.31%.

As to `CS(=O)(=O)CCNCc1nc(-c2ccc3ncnc(Nc4ccc(OCc5cccc(C(F)(F)F)c5)cc4)c3c2)cs1`, the inhibition was -0.54%.

Turning to `COC(=O)c1ccc2c(c1)C(=Cc1cc(Br)c(O)c(Br)c1)C(=O)N2`, the inhibition was determined as 10.7%.

As for `O=C(Nc1ccc(Oc2ccc3[nH]c(NC(=O)c4ccco4)nc3c2)cc1)Nc1cc(C(F)(F)F)ccc1F`, the inhibition is -3.36%.

In the case of `CC(C)c1ccc(Nc2nccc(-c3cnn4ncccc34)n2)cc1`, the inhibition is -0.13%.

As for `CS(=O)(=O)Nc1cccc(-c2ccc3c(NC(=O)C4CC4)n[nH]c3c2)c1`, the inhibition is 0.5%.

Turning to `COC(=O)Nc1nc2cc(Oc3ccc(NC(=O)Nc4cccc(Br)c4)cc3)ccc2[nH]1`, the inhibition is -0.42%.

Take `N#Cc1cccc(Nc2nccc(-c3cnn4ncccc34)n2)c1`: the inhibition came to 0.59%.

On to `NS(=O)(=O)c1ccc(Nc2cc(-c3cccc(O)c3)n[nH]2)cc1`, for which the inhibition was 0.62%.

Consider `CC(C)c1ccc2c(c1)NC(=O)/C2=N/Nc1ccc(S(N)(=O)=O)cc1`, for which the inhibition was -0.21%.

Consider `Cc1cc(O)cc(C)c1/C=C/c1cncc(C(=O)N(C)C)c1`, for which the inhibition came to 0.03%.

For the compound `c1ccc(Cc2nc3ccc(Nc4ncnc5ccccc45)cc3[nH]2)cc1`, the inhibition was -0.72%.

As for `Cc1ccc(O)cc1Nc1ccnc2ccc(S(C)(=O)=O)cc12`, the inhibition turned out to be 0.23%.

Consider `COc1ccc(-c2nn3ncccc3c2-c2ccnc(Nc3cccc(C(F)(F)F)c3)n2)cc1`, for which the inhibition was determined as 0.02%.

As for `Cc1nc(-c2ccccc2)n2nc(NCCCN3CCOCC3)ncc12`, the inhibition worked out at 0.19%.

Regarding `Nc1nccc(C#Cc2cncnc2Nc2ccc(OCc3cccc(F)c3)c(Cl)c2)n1`, the inhibition was 0.62%.

`C[C@@H](Oc1cc(-n2cnc3ccc(OCC4CCN(C)CC4)cc32)sc1C(N)=O)c1ccccc1C(F)(F)F`: the inhibition was found to be 0.26%.

Take `N#Cc1c(NC(=O)c2ccccc2F)sc2c1CCCC2`: the inhibition amounted to 0.14%.

As for `Nc1nccc(-c2c(-c3ccc(F)cc3)ncn2CCCN2CCOCC2)n1`, the inhibition stood at 0.76%.

As for `COc1cccc(-n2ncc3c(N/N=C/c4ccc(C)cc4)ncnc32)c1`, the inhibition was -0.44%.

For `C[C@@H](Oc1cc(-n2cnc3ccc(OC[C@@H](O)CO)cc32)sc1C(N)=O)c1ccccc1Cl`, the inhibition was -0.13%.

As to `Cc1cc(-c2ccccn2)cc(C)c1/C=C/c1cncc(-c2nn[nH]n2)c1`, the inhibition stood at 0.01%.

Take `Cc1ccc2c(-c3ccnc(Nc4cccc(C(F)(F)F)c4)n3)c(-c3ccccc3)nn2n1`: the inhibition was -0.26%.

Regarding `CCn1c(-c2nonc2N)nc2ccc(F)cc21`, the inhibition is -0.12%.

As for `COc1cccc(-n2ncc3c(N/N=C/c4ccc(S(C)(=O)=O)cc4)ncnc32)c1`, the inhibition is -3.69%.

Consider `Cc1ccc2c(c1)/C(=N/Nc1ccc(S(N)(=O)=O)cc1)C(=O)N2`, for which the inhibition was determined as 0.28%.

For `Cc1cc(Cl)cc2c1NC(=O)C2=NNc1ccc(S(N)(=O)=O)cc1`, the inhibition is -0.12%.

In the case of `Nc1ccc(C#Cc2cncnc2Nc2ccc(OCc3cccc(F)c3)c(Cl)c2)cc1`, the inhibition turned out to be 0.43%.

With `Oc1cccc(-c2nc(-c3ccccc3)[nH]c2-c2ccncc2)c1`, the inhibition is -0.34%.

Take `O=C1Nc2ccc(-c3cccnc3)cc2C1=Cc1cc(Br)c(O)c(Br)c1`: the inhibition stood at 8.09%.
